# FUS suppressor: qHTS for Suppressors of FUS Proteinopathy: Primary screen using FUS-linked yeast assay; S. cerevisiae FUS-expressing, growth rescue, OD600, 24 h; Potency, µM (series often up to 76.6 µM), usual class: activators; hit rate 0.24% among 390,000;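 note: plate controls were DMSO vehicle for no effect and reference control for full effect; nearly all actives have a fitted effect of over 55% in size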
#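 Quantitative HTS measuring growth restoration of FUS-toxic yeast. Galactose-induced cells (OD 0.005) were exposed 24hr at 30C to compounds at several concentrations, then absorbance at 600 nm was recorded.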
# aSyn yeast inh: qHTS of alpha-syn Inhibitors | Yeast expressing alpha-synuclein, growth rescue, BacTiter-Glo, 24 h | hit rate 0.14% among 370,000 | Potency, µM (titrated, usually from 46.1 µM), for inactives: at the highest dose growth rescue (activation), usual class: activators | AID 652106, 2013; note: % of control where 0% means no effect; nearly all actives have a fitted effect of over 65% in size
#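 Galactose-induced alpha-syn yeast (OD600=0.02, raffinose-pregrown) + pinned cpd, 24 hr, 30 deg C; growth by BacTiter-Glo luminescence. Growth restoration scores as activation.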
# Abeta yeast res: qHTS for compounds that reverse cellular toxicity of Amyloid beta (A-beta) peptide in yeast: Primary Screen; yeast expressing A-beta42, growth rescue, OD600, 48 h; response scale: 0% DMSO, 100% iron-clioquinol control; Potency, µM (highest dose often 46.1 µM), actives largely listed as activators; hit rate 0.063% among 410,000; AID 1347071, 2019; note: nearly all actives have a fitted effect of over 55% in size
#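 Yeast growth medium received pinned compounds, then yeast cells expressing toxic A-beta were added; plates incubated at 30 C for 48 hr. Growth read as absorbance at 600 nm, normalized to DMSO and equimolar FeCl3 plus clioquinol controls.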
# TDP-43 yeast inh: qHTS of TDP-43 Inhibitors; TDP-43 expressing yeast growth rescue, BacTiter-Glo, 24 h; Potency, µM (doses to about 46.1 µM), without a hit: top-dose growth rescue (activation), usual class: activators; hit rate 1.8% among 410,000; note: % of control where 0% means no effect; nearly all actives have a fitted effect of over 50% in size
#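 Luminescence from BacTiter-Glo reports growth of TDP-43-expressing yeast after 24 hr at 30 deg C with compound. Cells were raffinose-pregrown to mid-log, then seeded in galactose medium at OD600=0.02.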
# Mito fusion act: qHTS Assay for Small Molecule Inhibitors of Mitochondrial Division or Activators of Mitochondrial Fusion. Potency, µM (top dose mostly 46.1 µM), inactives show at the highest dose growth rescue (activation), actives largely listed as activators. hit rate 0.23% among 320,000. AID 485298, 2010. S. cerevisiae fusion-defective mutant growth rescue, CellTiterGlo 48 h; note: % of control where 0% means no effect; nearly all actives have a fitted effect of over 45% in size
#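 S. cerevisiae fusion-defective temperature-sensitive mutants (e.g. fzo1-1, mgm1-5) grown 48 h at 37C in YPEG (ethanol/glycerol non-fermentable) medium with 23 nl compound per well; growth rescue read as CellTiterGlo luminescence.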
# Starred values were filed as active, the others as inactive; i = inactive; u = inconclusive; x = not tested or not shown; [ ] = dose if it differs, or a comment. Sampled rows, rich in hits. Any-hit rate of the full collection: about 2.2%. Calls come from the whole dose curve; as a rule, active = well fitted curve in the direction sought with a large enough effect; inconclusive = small, poorly fitted or top-dose-only effect, or another doubt; inactive = no such curve, though single readings can be large; an effect the other way counts as inactive or inconclusive. Potency is the fitted concentration of half-maximal effect.
SMILES,FUS suppressor,aSyn yeast inh,Abeta yeast res,TDP-43 yeast inh,Mito fusion act
O=C(Cn1nc(-c2ccco2)ccc1=O)Nc1cc(Cl)ccc1Cl,i,13%,i,13µM*,13%
O=c1ccn(Cc2ccccc2)c(SCc2ccccc2)n1,x,-1%,i,8%,x
CCOC(=O)c1ccc(NC(=S)N2CCSC2c2ccc(Br)cc2)cc1 (stereo not given),i,-11%,u,9%,22µM*
Cc1ccccc1CNC(=O)c1sc2ncnc(N(C)C3CCCCC3)c2c1C,u,x,i,19%[9.22 µM],x
COc1ccc(-c2cccc(NC(=O)COc3ccc(Cl)cc3)c2)nn1,i,-11%,i,11µM*,u
Cc1ccc(Nc2c(-c3cccs3)nc3nc(C)cc(C)n23)cc1,i,x,i,u,x
Cc1nc2scc(C)n2c(=O)c1S(=O)(=O)Nc1ccc(F)cc1,i,u,i,29%,1%
Cc1oc(-c2cccc(Cl)c2)nc1CN1CCC(C(=O)NCc2ccc(F)cc2)CC1,i,x,i,7%,x
Cc1cnc(NC(=O)CSc2ccc(Cl)cc2)s1,i,3%,u,11µM*,2%
N#C/C(=C(/O)CSc1nnc(Cc2cccs2)n1C1CCCCC1)c1nc2ccccc2[nH]1,50µM*,0%,i,9%,u
CN1CCOc2ccc(S(=O)(=O)N3CCN(S(=O)(=O)c4c(F)cccc4F)CC3)cc21,x,x,x,x,1%
O=C1CSC(c2cccc(Cl)c2Cl)N1c1ccccn1 (stereo not given),i,19%,i,14µM*,16%
CCCN(Cc1nnc(-c2ccccc2Cl)o1)C(=O)COc1ccc(Cl)cc1,x,6%,i,35µM*,18%
COc1ccc([N+](=O)[O-])c(C=CC(=O)c2ccccn2)c1,i,20µM*,i,2.8µM*,x
COC(=O)C[C@H]1CC[C@@H]2[C@@H](COc3ccc(NC(=O)C4CCCCC4)cc3C(=O)N2C)O1,i,x,x,x,x
O=C(CCc1c[nH]c2ccccc12)OCc1cccc([N+](=O)[O-])c1,i,16%,11µM*,u,-13%
O=C(COc1ccc2ccc(=O)oc2c1)N1CCN(c2ccccc2)CC1,i,15%,i,20µM*,7%
Cc1ccc(C=NNC(=O)CSc2nc3sc4c(c3c(=O)n2-c2ccccc2)CCCC4)s1,i,x,x,x,x
COc1ccc(-c2ccc(C(=O)Nc3ccc(OC)nc3)c3occc23)c(C)c1,u,-19%,i,35µM*,x
CCOC(=O)[C@H]1[C@H]2COc3ccc(Br)cc3[C@@H]2N2C(=O)N(c3ccccc3)C(=O)[C@@]12C,u,1%,i,16%,x
O=C(c1ccc(COc2ccccc2Cl)o1)N1CCN(c2ccccc2)CC1,i,23%,i,35µM*,14%
O=C(COc1ccccc1C(=O)Nc1ccccc1)Nc1ccc(Br)cc1,x,9%,x,x,x
Oc1ccc(C=NN=C2c3ccccc3-c3ccccc32)c(O)c1,x,-35%,i,11µM*,x
CN(CC(=O)Nc1cccc(F)c1)C(=O)/C=C/c1cc(Br)ccc1OC(F)F,i,4%,i,20µM*,u

# From PubChem BioAssay
